Data published in PubChem BioAssay (NCATS).
Records with an inconclusive call do not appear. Activity calls are given as the source filed them. Calls come from the whole dose curve.

What follows are molecules tested against Nucleoprotein (Lymphocytic choriomeningitis virus (strain Armstrong)) (UniProt P09992) (assay: qHTS for Inhibitors of the Functional Ribonucleoprotein Complex (vRNP) of Lymphocytic Choriomeningitis Arenaviruses (LCMV): LCMV Primary Screen - GLuc reporter signal (AID 1347086; note: nearly all actives have a fitted effect of over 70% in size)). Settings: LCMV minigenome vRNP cell assay, Gaussia luciferase reporter; series mostly up to 57.5 µM; activity change, negative = inhibition: at the top concentration.
% is set by controls: 0 for no effect and ±100 for the full control effect; potency is the fitted concentration of half-maximal effect.

Sequence of Nucleoprotein (Lymphocytic choriomeningitis virus (strain Armstrong)) (P09992 whole entry, looked up): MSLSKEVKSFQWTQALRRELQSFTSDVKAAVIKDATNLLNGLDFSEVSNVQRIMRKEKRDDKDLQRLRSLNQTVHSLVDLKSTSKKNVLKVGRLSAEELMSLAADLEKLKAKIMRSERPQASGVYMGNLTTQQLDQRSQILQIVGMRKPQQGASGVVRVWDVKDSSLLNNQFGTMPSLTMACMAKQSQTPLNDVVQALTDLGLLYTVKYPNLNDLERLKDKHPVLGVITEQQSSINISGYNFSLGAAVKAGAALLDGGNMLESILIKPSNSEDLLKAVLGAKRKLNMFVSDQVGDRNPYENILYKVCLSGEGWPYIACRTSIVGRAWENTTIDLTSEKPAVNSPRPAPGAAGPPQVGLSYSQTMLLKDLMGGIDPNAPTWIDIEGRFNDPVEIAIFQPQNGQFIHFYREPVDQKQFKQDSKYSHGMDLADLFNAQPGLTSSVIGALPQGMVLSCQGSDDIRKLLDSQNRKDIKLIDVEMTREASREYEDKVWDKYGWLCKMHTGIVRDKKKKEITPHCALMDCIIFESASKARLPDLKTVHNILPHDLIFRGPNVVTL

Row | SMILES | activity change, negative = inhibition | Potency
1 | CN1CCC[C@H]1CCO[C@](C)(c1ccccc1)c1ccc(Cl)cc1 | 16.5% (inactive) | –
2 | COC(=O)c1ccc(=O)c2nc3/c(=C/O)c(O)cc(=O)c3[nH]c12 | 26.2% (inactive) | –
3 | COC(=O)c1cc(OC)cc(O)c1C(=O)c1c(O)cc(C)cc1O | -7.19% (inactive) | –
4 | CC1(C)C=Cc2c(ccc(C(=O)/C=C/c3ccccc3)c2O)O1 | -9.86% (inactive) | –
5 | COc1cc(C)ccc1C(C)C | 8.98% [at 115 µM] (inactive) | –
6 | C/C=C(\C)C(=O)O[C@@H]([C@H](O)c1cc2ccc(=O)oc2cc1OC)C(C)(C)O | -0.373% (inactive) | –
7 | O=C1C=C(O)c2cccc(O)c2C1=O | 22.8% (inactive) | –
8 | COc1cc(C(=O)OC2C[C@H]3CC[C@@H](C2)N3)ccc1O (stereo not given in full) | 10% (inactive) | –
9 | C/C=C(/C)C(=O)O[C@@H]1c2c(ccc3ccc(=O)oc23)O[C@@H]1C(C)(C)OC(C)=O | 10.8% (inactive) | –
10 | CC(C)(O)c1cc2nc(-c3cnc(N)nc3)nc(N3CCOCC3)c2s1 | – | 0.611 µM (active)
11 | CC1(C)C2CC1[C@@](C)(O)[C@H](O)C2 (stereo not given in full) | 7.47% (inactive) | –
12 | COC(=O)c1cc(O)c(O)c(O)c1 | -1.04% (inactive) | –
13 | CCCCN | -0.424% (inactive) | –
14 | COC1=CC(=O)[C@@]2([C@@H]1O)[C@@H](Cl)C[C@]13C(OC)=C(OC)C(=O)C[C@]21CCN3C | 4.41% (inactive) | –
15 | COc1ccc2c(c1)C(=O)CC(c1ccc(OC)c(OC)c1)O2 (stereo not given) | 17.1% (inactive) | –
16 | COc1ccc(C(=O)OC2C[C@H]3CC[C@@H](C2)N3O)cc1OC (stereo not given in full) | -2.27% (inactive) | –
17 | CSCC[C@@H](N)C(=O)O | -2.59% (inactive) | –
18 | ON=Cc1ccnc2ccccc12 | 37.1% (inactive) | –
19 | CC1=CC23C(=O)C(C=C(CO)[C@@H](O)[C@]2(O)[C@H]1O)[C@H]1[C@@H](C[C@H]3C)C1(C)C (stereo not given in full) | 2.37% (inactive) | –
20 | CC(=O)c1ccc(C)cc1 | 20.1% [at 115 µM] (inactive) | –

Row | SMILES | activity change, negative = inhibition | Potency
21 | CO[C@H]1[C@@H]2C=CO[C@@H](O[C@H]3O[C@@H](CO)[C@H](O)[C@@H](O)[C@@H]3O)[C@@H]2[C@@]2(CO)O[C@@H]12 | 0.0231% (inactive) | –
22 | C/C(=C\C(=O)O)CC(=O)O | 10.6% (inactive) | –
23 | CC[C@@H](O)C[C@H]1CCC[C@@]2(C[C@@H]3OC(=O)/C=C/[C@@](C)(O)[C@@H](O)[C@H](C)[C@@H](O)[C@H](OC4CCC(N(C)C)C(C)O4)[C@@H](O)[C@](C)(O)CCCCC/C=C/[C@@H]4CC(C)(C)O[C@@]4(O)C[C@H](O2)[C@H]3C)O1 (stereo not given in full) | -110% (inactive) | –
24 | C/C=C(\C)C(=O)O[C@H]1CC(C)=C2C(=O)C=C(C)C2[C@@H]2OC(=O)[C@@](C)(OC(=O)C=C(C)C)C21 (stereo not given in full) | -0.52% (inactive) | –
25 | CCCCC/C=C\C/C=C\C=C\[C@@H](O)C/C=C\CCCC(=O)O | 14.7% [at 0.757 µM] (inactive) | –
26 | CC(=O)O[C@H]1C(=O)[C@@]2(C)C([C@H](OC(=O)c3ccccc3)[C@]3(O)C[C@H](OC(=O)[C@H](O)[C@@H](NC(=O)c4ccccc4)c4ccccc4)C(C)=C1C3(C)C)[C@]1(OC(C)=O)CO[C@@H]1C[C@H]2O (stereo not given in full) | -49.3% (inactive) | –
27 | COc1cc(C(=O)O[C@@H]2CC3CC[C@]2(C)C3(C)C)ccc1O | 31.5% (inactive) | –
28 | C=C[C@@]1(C)CC(=O)[C@]2(O)[C@@]3(C)[C@@H](O)CCC(C)(C)[C@@H]3[C@H](OC(C)=O)[C@H](O)[C@@]2(C)O1 | 71.2% (inactive) | –
29 | CCOC(=O)[C@H](CCc1ccccc1)N[C@@H](C)C(=O)N1[C@@H](C(=O)O)C[C@H]2CCC[C@@H]21 | 29.9% (inactive) | –
30 | CCCCCCCCCCCC(C)=O | 0.309% [at 115 µM] (inactive) | –
31 | CC1=CCCC(C)(C)C12CCC(C)O2 (stereo not given) | 27% [at 115 µM] (inactive) | –
32 | CC(C)(O)Cn1c(NC(=O)c2ccc(-c3cn[nH]c3)s2)nc2cc(CN3CCOCC3)ccc21 | – | 10.9 µM (active)
33 | CS(=O)(=O)N1CCN(Cc2cc3nc(-c4cccc5[nH]ncc45)nc(N4CCOCC4)c3s2)CC1 | – | 1.37 µM (active)
34 | O=C1CCCCCCCCCCCCCCO1 | 25.7% [at 115 µM] (inactive) | –
35 | COC(=O)[C@@H]1CC2=CC(=O)CC[C@]2(C)[C@@]23O[C@@H]2C[C@@]2(C)[C@H](CC[C@@]24CCC(=O)O4)[C@@H]13 | 42.3% (inactive) | –
36 | C[C@@H]1C(=O)O[C@@H]2CC34[C@H]5C[C@@H](C(C)(C)C)C36[C@H](OC(=O)[C@@H]6O)OC4(C(=O)O5)[C@@]12O (stereo not given in full) | 7.98% (inactive) | –
37 | O=C1C=C(c2ccccc2)CO1 | 21.1% (inactive) | –
38 | COc1cc(C2c3cc4c(c(O)c3CC3COC(=O)C32)OCO4)cc(OC)c1O (stereo not given) | -75% (inactive) | –
39 | CC[C@H]1OC(=O)[C@H](C)[C@@H](O[C@H]2C[C@@](C)(OC)[C@@H](O)[C@H](C)O2)[C@H](C)[C@@H](O[C@@H]2O[C@@H](C)C[C@H](N(C)C)[C@@H]2O)[C@](C)(O)C[C@@H](C)C(=O)[C@H](C)[C@@H](O)[C@]1(C)O | -4.46% (inactive) | –
40 | C=C[C@](C)(O)CC[C@@H]1[C@@]2(C)CCCC(C)(C)[C@@H]2CC[C@@]1(C)O | 0.795% [at 115 µM] (inactive) | –
